Compounds with a hit are over-represented: about 3.6% of the library has one in this group of screens.
Peg3 promoter – inhibitors of Peg3 promoter. AID 588405. 360,000 tested, 1.7% active. HeLa PEG-Prom luciferase reporter, luminescence, overnight. inhibition, % at 20 µM;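 active means inhibition of at least 50% at 20 µM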
CF NFkB block – cystic fibrosis NF-kB activation inhibition; 360,000 tested, 0.86% active; KKLEB NF-kB-GFP reporter, PAF-induced, GFP fluorescence overnight; inhibition, % at 5 µM; AID 588850;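 active means at least 50% inhibition at 5 µM, scaled per plate between neutral and stimulator controls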;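 further: PAF is a Pseudomonas aeruginosa culture filtrate used as stimulus; plate controls were PAF-stimulated DMSO wells for no effect and unstimulated DMSO wells for full effect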
HSP90 inh – inhibitors of HSP90 luciferase refolding in rabbit reticulocyte lysate. luciferase refolding luminescence, 3 h. inhibition, % at 5.6 µM. 290,000 tested, 0.91% active;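 active means inhibition above the screen-wide mean plus 3 SD, computed separately per campaign, cut at about 16% in these data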;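 further: 0% = DMSO wells and 100% = 60 µM geldanamycin wells; inhibitors lower the luminescence because luciferase stays unfolded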
Mdm2-MdmX inh – inhibitors of human Mdm2/MdmX interaction; O15151+Q00987; SaOS-2 split-luciferase Mdm2/MdmX complementation, luminescence; inhibition, % at 8 µM; 330,000 tested, 3% active;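 active means inhibition of at least 50% at 8 µM in the primary screen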
Target sequence (O15151 whole entry, looked up): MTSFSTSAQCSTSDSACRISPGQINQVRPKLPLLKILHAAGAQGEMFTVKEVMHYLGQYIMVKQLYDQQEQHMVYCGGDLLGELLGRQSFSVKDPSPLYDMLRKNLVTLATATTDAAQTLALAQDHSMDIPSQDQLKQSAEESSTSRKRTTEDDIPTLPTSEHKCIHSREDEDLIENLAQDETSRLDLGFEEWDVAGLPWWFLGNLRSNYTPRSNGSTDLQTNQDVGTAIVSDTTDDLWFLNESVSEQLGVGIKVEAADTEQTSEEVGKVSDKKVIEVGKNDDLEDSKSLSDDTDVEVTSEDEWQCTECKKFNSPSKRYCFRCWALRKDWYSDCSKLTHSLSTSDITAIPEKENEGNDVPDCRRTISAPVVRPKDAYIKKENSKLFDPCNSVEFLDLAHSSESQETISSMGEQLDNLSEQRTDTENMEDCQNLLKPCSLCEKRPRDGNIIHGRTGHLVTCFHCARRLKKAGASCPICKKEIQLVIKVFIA
Target sequence (Q00987 whole entry, looked up): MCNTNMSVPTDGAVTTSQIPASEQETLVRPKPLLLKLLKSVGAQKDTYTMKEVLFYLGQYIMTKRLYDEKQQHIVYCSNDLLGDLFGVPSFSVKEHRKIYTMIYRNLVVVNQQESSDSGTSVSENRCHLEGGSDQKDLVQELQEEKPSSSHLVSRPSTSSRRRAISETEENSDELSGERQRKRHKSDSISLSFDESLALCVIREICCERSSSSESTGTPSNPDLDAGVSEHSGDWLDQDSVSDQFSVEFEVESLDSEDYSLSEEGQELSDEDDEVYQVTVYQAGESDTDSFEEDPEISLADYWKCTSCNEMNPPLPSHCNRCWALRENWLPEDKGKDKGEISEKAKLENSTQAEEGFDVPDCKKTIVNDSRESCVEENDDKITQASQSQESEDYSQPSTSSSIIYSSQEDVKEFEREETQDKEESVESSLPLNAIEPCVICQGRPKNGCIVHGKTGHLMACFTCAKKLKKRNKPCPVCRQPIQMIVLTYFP
LGR2 antag – blocks bursicon-induced cAMP signaling via Drosophila LGR2; 380,000 tested, 0.35% active; HEK293 LGR2, CRE-luciferase, bursicon-stimulated, 4 h; inhibition, % at 9.99 µM;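 active means drop in luminescence signal, shown as inhibition above about 50% in the replicate tests, limit read from the data, passing the limit was not always enough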;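 further: agonist challenge used bursicon conditioned medium at about half maximal strength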
KKLEB tox – counter-screen for CF NF-kB inhibitors: cytotoxicity; KKLEB CF airway cells viability, ATPlite luminescence, overnight; active compounds read low; cells stimulated with P. aeruginosa culture filtrate; activity change (cytotoxicity), % at 5 µM; 360,000 tested, 0.36% active; AID 602141;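 active means corrected activity change at or below -50% at 5 µM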
The depositor's hits bear a star; ? = inconclusive; nt = no result given.

SMILES	Peg3 promoter	CF NFkB block	HSP90 inh	Mdm2-MdmX inh	LGR2 antag	KKLEB tox
O=C1C(C2=NC(c3ccccn3)C3C(=O)N(c4ccc(Cl)cc4Cl)C(=O)C23)=C(O)c2ccccc21 (configuration not stated)	51*	53*	0	45	-22	-39
COc1ccc(/C=C/C(=O)C(C)(C)C)cc1OC	83*	-2	2	5	2	3
O=[N+]([O-])c1cc(S(=O)(=O)N2CCCCCC2)ccc1Cl	69*	-12	2	36	?	-3
C[C@@H]1CN([C@@H](C)CO)C(=O)c2cc(NS(C)(=O)=O)ccc2O[C@@H](C)CCCCO[C@@H]1CN(C)C(=O)Nc1ccc(F)cc1	nt	nt	nt	nt	-14	nt
CN(/N=C/c1cc(Br)cc(Br)c1O)c1cccc(C(F)(F)F)n1	57*	46	6	50	-6	-12
CN(C)S(=O)(=O)c1ccc(C(=O)Nc2nc(-c3cccs3)cs2)cc1	0	-36	5	5	-16	-4
COc1cc(C=C(c2nc3ccccc3s2)c2nc3ccccc3s2)ccc1O	-18	3	-5	17	4	8
Cc1ccc(NC(=O)/C=C/c2ccc([N+](=O)[O-])s2)c(C)c1	89*	-13	2	nt	23	-29
CCCNC(=O)N1CC2(C1)[C@H](c1ccccc1)[C@H](CO)N2C(=O)c1ccncc1	nt	nt	nt	nt	3	nt
OCCNc1c2ccccc2nc2c(F)c(F)c(F)c(F)c12	101*	9	-3	nt	-7	-8
CCOc1cc(/C=C2/C(=O)ON=C2C)ccc1OCc1ccccc1F	97*	-42	2	24	-8	19
Cc1cccc(NC(=O)/C=C/c2ccc([N+](=O)[O-])s2)c1	107*	-27	1	nt	-3	-33
C[C@@H]1C[C@H]2[C@@H]3C[C@H](F)C4=CC(=O)C=C[C@]4(C)[C@@]3(F)[C@@H](O)C[C@]2(C)[C@@]1(O)C(=O)COC(=O)C(C)(C)C	-2	76*	-2	7	-3	40
C[C@H]1CN([C@@H](C)CO)C(=O)c2cc(C#Cc3ccccc3)cnc2O[C@@H]1CN(C)C(=O)C1CC1	nt	nt	nt	nt	-9	nt
Cc1ccc(Oc2nc3c(C)cccn3c(=O)c2/C=C(\C#N)C(N)=O)cc1	8	3	1	12	8	13
Cc1ccc(S(=O)(=O)Nc2ccc(O)c3cccnc23)cc1	78*	59*	2	42	10	5
COc1ccc(S(=O)(=O)Nc2ccc3c(c2)C(=O)N([C@H](C)CO)C[C@@H](C)[C@@H](CN(C)CC2CC2)O3)cc1	nt	nt	nt	nt	9	nt
C[C@H]1CCCCO[C@@H](CN(C)Cc2ccc(C(=O)O)cc2)[C@@H](C)CN([C@@H](C)CO)C(=O)c2cc(NC(=O)Nc3ccc(F)cc3)ccc2O1	nt	nt	nt	nt	1	nt
CCSc1nc(N)nc2c1ncn2C1OC(CO)C(O)C1O (configuration not stated)	-16	-10	nt	nt	nt	6
CCN1CCN(c2ccc(S(=O)(=O)N3CCCCC3)cc2NC(=O)/C=C/c2ccc(Cl)cc2)CC1	85*	8	nt	nt	6	-9
O=C(O)CCS(=O)(=O)c1nc(-c2cccs2)cc(C(F)(F)F)n1	12	16	8	9	-1	-1
O=C1c2ccccc2-c2onc3c(N4CCN(CCO)CC4)cc(N4CCN(C(=O)c5ccco5)CC4)c1c23	48	14	2	41	14	-7
O=C(Nc1ccc(NC(=O)C2CC2)cn1)c1ccccc1Cl	-106	-12	4	-19	nt	8
O=C(COc1cc2oc(=O)c3c(c2cc1Cl)CCC3)NCCCN1CCCC1=O	-11	-6	-4	-1	-16	0
CCOC(=O)C1=C(C)NC(C)=C(C(=O)OC)C1c1cccc(Cl)c1Cl (configuration not stated)	21	-12	2	30	3	0
SMILES	Peg3 promoter	CF NFkB block	HSP90 inh	Mdm2-MdmX inh	LGR2 antag	KKLEB tox
O=C(C[C@H]1CC[C@@H](NC(=O)C2CC2)[C@@H](CO)O1)NCc1ccncc1	nt	nt	nt	nt	12	nt
CCOC(=O)N1CCN(C(=O)c2cc(-c3ccc(OCC)cc3)nc3ccccc23)CC1	-64	10	0	19	-67	-75*
CC=Cc1ccc2n(c1=O)C[C@@H]1[C@@H](CO)[C@H](C(=O)N(C)C)[C@H]2N1CC1CCOCC1 (mixture of isomers)	nt	nt	nt	nt	4	nt
CCCC(=O)Nc1ccc2c(c1)OC[C@@H](C)N(CCC(F)(F)F)C[C@@H](C)[C@@H](OC)CN(C)C2=O	nt	nt	nt	nt	5	nt
C[C@@H]1CN([C@@H](C)CO)C(=O)c2ccccc2-c2ccccc2CO[C@@H]1CN(C)S(=O)(=O)c1ccccc1	nt	nt	nt	nt	-3	nt
COc1ccc(NC(=O)Nc2ccc3c(c2)C(=O)N([C@H](C)CO)C[C@H](C)[C@@H](CN(C)Cc2ccc(Cl)c(Cl)c2)OCCCC[C@@H](C)O3)cc1	86*	22	nt	nt	-1	-3
C[C@]12C=CC(=O)C=C1CC[C@@H]1C2C(O)C[C@@]2(C)C1CC[C@]2(O)C(=O)COC(=O)CCC(=O)NC(CC(=O)O)C(=O)O (some centres not stated)	-13	77*	-1	-21	7	44
CCOC(=O)c1ccccc1NC(=O)COc1ccccc1	68*	-3	-2	-8	nt	9
O=C(Cn1ncc(Cl)c(Cl)c1=O)c1ccc(Cl)cc1	108*	48	1	nt	nt	-3
CO[C@@H](CN(C)S(=O)(=O)c1ccc(C)cc1)[C@H](C)CN(Cc1ccccc1Cl)[C@H](C)CO	nt	nt	nt	nt	-42	nt
O=C(N/N=C/c1ccc([N+](=O)[O-])o1)c1cc2c(ccc3ccccc32)o1	54*	-18	0	nt	-1	-12
CCOC(=O)c1cnc(SC2CCc3ccccc3C2=O)nc1N (configuration not stated)	-114	-20	16*	8	nt	-3
CNC[C@H]1Oc2ccc(NC(=O)Nc3ccc(OC)cc3)cc2CC(=O)N([C@@H](C)CO)C[C@@H]1C	nt	nt	nt	nt	2	nt
COCC(=O)N1C[C@@H]2[C@H](c3ccccc31)[C@H](CO)N2C(=O)C1CCCCC1	nt	nt	nt	nt	23	nt
CO[C@H]1CN(C)C(=O)c2ccc(NC(=O)C3CCC3)cc2OC[C@@H](C)N(C(=O)NC(C)C)C[C@@H]1C	nt	nt	nt	nt	-3	nt
CN(c1ccccc1)S(=O)(=O)c1cccc(NC(=O)c2ccc3ncsc3c2)c1	57*	1	2	27	8	0
N#CC(C#N)=C1C=CC=CN1/C(=C\c1ccccc1Cl)C(=O)c1ccccc1	108*	81*	1	nt	-4	-58*
COc1cc(/C=N/Nc2nc(C)nc3c2cnn3-c2ccccc2)ccc1O	33	-34	0	nt	58*	-9
COc1ccc2c3c([nH]c2c1)[C@@H](CO)N(Cc1nccs1)CC31CCN(C(=O)C2CCC2)CC1	nt	nt	nt	nt	-8	nt
O=C(/C=C/c1ccc(S(=O)(=O)N2CCOCC2)cc1)N1CCN(c2ccccc2)CC1	66*	11	-3	2	11	0
